Reference: PubChem BioAssay (EPA / NIEHS)
Results filed as inconclusive are left out. A structure can be active in one record and inactive in another. Calls of active or inactive are those of the source. How the source made its calls, unless noted: active means hit-call score of the fitted dose curve at least 0.9, where 1 is the maximum; inconclusive means response in the unintended direction; inactive means score below 0.9.

How the values were obtained:
[1] = biological target: Estrogen receptor (Homo sapiens) (UniProt P03372); assay: ATG_ERa_TRANS: Attagene TRANS-FACTORIAL HepG2 Assay for human Estrogen Receptor alpha (ERa) (AID 2282970); settings: HepG2 Attagene TRANS ERa GAL4 reporter, mRNA
Estrogen receptor (Homo sapiens), sequence (P03372 whole entry, looked up, the tested form may be a part): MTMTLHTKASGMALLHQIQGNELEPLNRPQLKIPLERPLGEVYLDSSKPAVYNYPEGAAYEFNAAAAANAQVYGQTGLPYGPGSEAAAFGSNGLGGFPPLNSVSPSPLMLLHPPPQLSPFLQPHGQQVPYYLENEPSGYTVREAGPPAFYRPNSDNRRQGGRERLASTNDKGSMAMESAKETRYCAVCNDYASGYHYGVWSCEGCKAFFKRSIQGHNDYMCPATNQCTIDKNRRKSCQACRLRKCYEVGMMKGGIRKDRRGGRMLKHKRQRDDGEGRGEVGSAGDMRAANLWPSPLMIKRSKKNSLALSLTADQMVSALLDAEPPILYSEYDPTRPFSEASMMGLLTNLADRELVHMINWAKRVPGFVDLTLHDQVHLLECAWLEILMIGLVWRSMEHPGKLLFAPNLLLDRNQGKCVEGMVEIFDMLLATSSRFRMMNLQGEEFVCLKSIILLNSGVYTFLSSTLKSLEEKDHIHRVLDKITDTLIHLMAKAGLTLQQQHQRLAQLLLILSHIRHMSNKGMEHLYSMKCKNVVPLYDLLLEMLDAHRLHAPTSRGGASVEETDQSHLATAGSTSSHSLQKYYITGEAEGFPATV
In short: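 HepG2 cells transiently transfected with multiplexed GAL4-UAS reporter units read out chimeric NR-Gal4 activity. After 24 h compound exposure, reporter mRNA was quantified by RT-PCR, 6-FAM labeling, HpaI digestion and capillary electrophoresis, relative to DMSO.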

[2] = biological target: Steroid hormone receptor ERR1 (Homo sapiens) (UniProt P11474); assay: ATG_ERRa_TRANS: Attagene TRANS-FACTORIAL HepG2 Assay for human Estrogen-Related Receptor alpha (ERRa) (AID 2282971); settings: HepG2 Attagene TRANS reporter, ERRa transactivation
Steroid hormone receptor ERR1 (Homo sapiens), sequence (P11474 whole entry, looked up, the tested form may be a part): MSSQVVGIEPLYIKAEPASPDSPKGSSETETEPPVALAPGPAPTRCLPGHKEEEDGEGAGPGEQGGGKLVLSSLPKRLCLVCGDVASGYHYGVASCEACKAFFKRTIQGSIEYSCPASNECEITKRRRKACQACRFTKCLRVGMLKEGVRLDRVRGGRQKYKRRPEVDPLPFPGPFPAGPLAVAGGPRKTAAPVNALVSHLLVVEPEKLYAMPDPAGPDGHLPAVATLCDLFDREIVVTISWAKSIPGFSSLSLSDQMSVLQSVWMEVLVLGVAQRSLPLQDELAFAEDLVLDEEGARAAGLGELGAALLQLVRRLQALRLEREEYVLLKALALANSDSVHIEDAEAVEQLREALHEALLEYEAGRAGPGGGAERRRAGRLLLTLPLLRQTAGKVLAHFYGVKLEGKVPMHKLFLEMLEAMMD
In short: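 HepG2 cells transiently transfected with GAL4-UAS reporter units and chimeric NR-Gal4 constructs; after 24 hour compound incubation, reporter mRNA quantified by RT-PCR, fluorescent labelling and capillary electrophoresis, gain of signal versus DMSO.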

[3] = biological target: X-box-binding protein 1 (Homo sapiens) (UniProt P17861); assay: ATG_Xbp1_CIS: Attagene CIS-FACTORIAL HepG2 Assay for human X-box Binding Protein 1 (XBP1) (AID 2282972; active means hit-call score of the fitted dose curve at least 0.9, where 1 is the maximum; inactive means score below 0.9); settings: HepG2 XBP1 cis-element reporter, Attagene multiplex; actives raise or lower the signal
X-box-binding protein 1 (Homo sapiens), sequence (P17861 whole entry, looked up, the tested form may be a part): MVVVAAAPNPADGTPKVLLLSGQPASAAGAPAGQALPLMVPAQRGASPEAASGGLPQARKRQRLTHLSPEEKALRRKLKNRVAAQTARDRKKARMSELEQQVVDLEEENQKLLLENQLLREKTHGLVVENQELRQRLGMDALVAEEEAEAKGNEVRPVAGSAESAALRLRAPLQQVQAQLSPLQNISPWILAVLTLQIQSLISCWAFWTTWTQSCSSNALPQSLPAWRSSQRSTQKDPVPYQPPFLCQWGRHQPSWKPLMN
In short: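 Fluorescence-labelled cDNA fragments from reporter transcripts, separated by capillary electrophoresis, give the signal. Source: HepG2 cells transfected with promoter-driven reporter units, harvested 24 h post-dose. DMSO served as reference for bidirectional curve fitting.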

[4] = ATG_M_19_TRANS: Attagene TRANS-FACTORIAL HepG2 Assay for M19 Transcription Factor (Internal Marker) (AID 2282974); settings: HepG2 Attagene TRANS-FACTORIAL M19 internal marker reporter
In short: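 HepG2 transiently transfected with GAL4-UAS multiplex reporter constructs, exposed 24 h; reporter RNA quantified by RT-PCR, 6-FAM labeling, HpaI digestion and capillary electrophoresis; internal background marker fitted upward versus DMSO.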

[5] = biological target: Bile acid receptor (Homo sapiens) (UniProt Q96RI1); assay: ATG_FXR_TRANS: Attagene TRANS-FACTORIAL HepG2 Assay for Farnesoid X Receptor (FXR) (AID 2282979); settings: HepG2 Attagene TRANS FXR-GAL4 reporter transcription;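 further: hits raise reporter mRNA above DMSO so AC50 marks FXR activation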
Bile acid receptor (Homo sapiens), sequence (Q96RI1 whole entry, looked up, the tested form may be a part): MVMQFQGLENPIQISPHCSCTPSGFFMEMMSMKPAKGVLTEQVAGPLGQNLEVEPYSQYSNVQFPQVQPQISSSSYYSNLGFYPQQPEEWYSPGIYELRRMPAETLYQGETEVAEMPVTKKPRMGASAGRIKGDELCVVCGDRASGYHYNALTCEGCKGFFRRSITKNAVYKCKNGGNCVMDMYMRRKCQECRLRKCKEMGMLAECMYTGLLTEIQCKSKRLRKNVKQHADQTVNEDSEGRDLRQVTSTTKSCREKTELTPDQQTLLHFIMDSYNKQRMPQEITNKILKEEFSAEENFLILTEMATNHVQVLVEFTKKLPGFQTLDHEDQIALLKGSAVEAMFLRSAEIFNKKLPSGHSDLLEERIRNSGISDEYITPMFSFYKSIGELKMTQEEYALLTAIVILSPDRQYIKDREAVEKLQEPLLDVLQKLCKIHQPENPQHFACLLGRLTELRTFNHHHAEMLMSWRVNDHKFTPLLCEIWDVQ
In short: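 HepG2 cells were transiently transfected with GAL4-UAS reporters driven by chimeric NR-Gal4 proteins and dosed for 24 h. Reporter mRNA was quantified by RT-PCR, fluorescent labelling, HpaI digestion and capillary electrophoresis, with gain of signal scored versus DMSO.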

[6] = biological target: Oxysterols receptor LXR-beta (Homo sapiens) (UniProt P55055); assay: ATG_LXRb_TRANS: Attagene TRANS-FACTORIAL HepG2 Assay for human Liver X Receptor beta (LXRb) (AID 2282981); settings: HepG2 Attagene TRANS GAL4-LXRb reporter, mRNA
Oxysterols receptor LXR-beta (Homo sapiens), sequence (P55055 whole entry, looked up, the tested form may be a part): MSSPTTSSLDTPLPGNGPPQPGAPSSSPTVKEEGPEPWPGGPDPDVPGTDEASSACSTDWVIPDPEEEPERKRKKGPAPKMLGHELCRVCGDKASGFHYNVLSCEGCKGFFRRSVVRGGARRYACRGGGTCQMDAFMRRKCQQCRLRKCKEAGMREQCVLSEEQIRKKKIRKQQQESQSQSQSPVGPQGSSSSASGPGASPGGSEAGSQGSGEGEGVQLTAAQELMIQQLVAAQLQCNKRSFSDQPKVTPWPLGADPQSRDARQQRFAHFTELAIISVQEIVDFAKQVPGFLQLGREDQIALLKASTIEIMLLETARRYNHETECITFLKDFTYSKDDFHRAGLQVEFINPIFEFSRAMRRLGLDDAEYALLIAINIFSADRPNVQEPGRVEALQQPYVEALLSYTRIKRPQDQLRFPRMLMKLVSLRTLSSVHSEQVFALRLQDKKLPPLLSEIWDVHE
In short: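 HepG2 cells transiently transfected with multiple reporter transcription units carrying chimeric NR-Gal4 proteins acting on GAL4-UAS reporters; compound exposure 24 h. Reporter mRNA quantified by RT-PCR, 6-FAM labelling, HpaI digestion and capillary electrophoresis; gain of signal versus DMSO.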

[7] = ATG_M_32_TRANS: Attagene TRANS-FACTORIAL HepG2 Assay for M32 Transcription Factor (Internal Marker) (AID 2282984); settings: HepG2 Attagene TRANS M32 internal marker reporter
In short: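 HepG2 cells transiently transfected with multiple GAL4-UAS reporter transcription units, dosed for 24 hours; reporter mRNA quantified by RT-PCR, 6-FAM primer extension, HpaI digestion and capillary electrophoresis. Gain-of-signal fitted versus DMSO baseline; internal background-control marker.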

[8] = biological target: Transcriptional activator Myb (Homo sapiens) (UniProt P10242); assay: ATG_Myb_CIS: Attagene CIS-FACTORIAL HepG2 Assay for human Myeloblastosis (Myb) Proto-Oncogene Transcription Factor (AID 2282986; active means hit-call score of the fitted dose curve at least 0.9, where 1 is the maximum; inactive means score below 0.9); settings: HepG2 Attagene CIS-FACTORIAL Myb reporter transcription; actives raise or lower the signal
Transcriptional activator Myb (Homo sapiens), sequence (P10242 whole entry, looked up): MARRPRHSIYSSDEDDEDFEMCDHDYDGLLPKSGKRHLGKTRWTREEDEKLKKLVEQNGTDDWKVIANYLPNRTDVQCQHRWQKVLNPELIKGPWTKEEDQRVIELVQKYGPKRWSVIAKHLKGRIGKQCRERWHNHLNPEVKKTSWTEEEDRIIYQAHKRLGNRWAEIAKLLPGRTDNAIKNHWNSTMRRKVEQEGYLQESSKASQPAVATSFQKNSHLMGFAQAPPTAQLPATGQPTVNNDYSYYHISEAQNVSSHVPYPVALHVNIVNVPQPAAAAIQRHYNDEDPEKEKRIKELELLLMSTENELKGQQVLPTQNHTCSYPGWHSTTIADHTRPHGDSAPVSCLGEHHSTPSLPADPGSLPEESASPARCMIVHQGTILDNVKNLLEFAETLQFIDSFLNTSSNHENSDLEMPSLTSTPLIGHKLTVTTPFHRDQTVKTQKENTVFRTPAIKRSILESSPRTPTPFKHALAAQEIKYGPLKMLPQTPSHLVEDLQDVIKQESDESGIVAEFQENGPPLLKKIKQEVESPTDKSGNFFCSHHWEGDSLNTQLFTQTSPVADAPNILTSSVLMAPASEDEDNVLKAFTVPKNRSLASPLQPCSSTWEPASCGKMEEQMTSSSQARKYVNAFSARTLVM
In short: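 Transiently transfected HepG2 cells carrying a multiplexed cis-promoter reporter set report endogenous Myb activity after 24 h compound exposure. Reporter mRNA is read by RT-PCR with capillary electrophoresis of fluorescent products, fitted bidirectionally against DMSO.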

[9] = biological target: Nuclear respiratory factor 1 (Homo sapiens) (UniProt Q16656); assay: ATG_NRF1_CIS: Attagene CIS-FACTORIAL HepG2 Assay for human Nuclear Respiratory Factor 1 (NRF1) Orphan Gene (AID 2282987; active means hit-call score of the fitted dose curve at least 0.9, where 1 is the maximum; inactive means score below 0.9); settings: HepG2 NRF1 cis-element reporter, Attagene multiplex; actives raise or lower the signal
Nuclear respiratory factor 1 (Homo sapiens), sequence (Q16656 whole entry, looked up): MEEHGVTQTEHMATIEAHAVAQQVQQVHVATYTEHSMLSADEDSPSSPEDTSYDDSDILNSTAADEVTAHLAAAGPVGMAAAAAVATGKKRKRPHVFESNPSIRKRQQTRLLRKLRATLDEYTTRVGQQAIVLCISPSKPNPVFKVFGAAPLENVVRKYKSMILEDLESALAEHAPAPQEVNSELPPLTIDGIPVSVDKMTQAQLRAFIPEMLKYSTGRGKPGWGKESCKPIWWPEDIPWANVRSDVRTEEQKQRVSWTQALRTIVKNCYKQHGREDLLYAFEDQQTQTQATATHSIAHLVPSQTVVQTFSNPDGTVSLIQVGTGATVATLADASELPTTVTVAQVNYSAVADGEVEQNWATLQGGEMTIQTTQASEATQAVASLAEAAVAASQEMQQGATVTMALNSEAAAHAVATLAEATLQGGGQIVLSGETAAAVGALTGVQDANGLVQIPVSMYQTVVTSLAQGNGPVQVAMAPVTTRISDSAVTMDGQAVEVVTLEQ
In short: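 HepG2 cells transiently transfected with multiple cis-regulated reporter units, exposed 24 h. Reporter mRNAs measured by RT-PCR, fluorescent labelling, HpaI digestion and capillary electrophoresis; bidirectional fitting against DMSO.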

[10] = ATG_NFI_CIS: Attagene CIS-FACTORIAL HepG2 Assay for human Nuclear Factor I (NFI) (AID 2282989; active means hit-call score of the fitted dose curve at least 0.9, where 1 is the maximum; inactive means score below 0.9); settings: HepG2 cis-regulatory reporter, NFI response element transcription; actives raise or lower the signal
In short: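 Read-out: reporter mRNA via RT-PCR plus capillary electrophoresis with fluorescence detection. Transiently transfected HepG2 (endogenous TF activity on cis promoters), 24 h compound exposure; gain or loss of signal fitted against DMSO.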

[11] = biological target: Myc proto-oncogene protein (Homo sapiens) (UniProt P01106); assay: ATG_Myc_CIS: Attagene CIS-FACTORIAL HepG2 Assay for human Myelocytomatosis (Myc) Proto-Oncogene Transcription Factor (AID 2282990; active means hit-call score of the fitted dose curve at least 0.9, where 1 is the maximum; inactive means score below 0.9); settings: HepG2, Attagene cis-reporter transcription factor activity; actives raise or lower the signal
Myc proto-oncogene protein (Homo sapiens), sequence (P01106 whole entry, looked up): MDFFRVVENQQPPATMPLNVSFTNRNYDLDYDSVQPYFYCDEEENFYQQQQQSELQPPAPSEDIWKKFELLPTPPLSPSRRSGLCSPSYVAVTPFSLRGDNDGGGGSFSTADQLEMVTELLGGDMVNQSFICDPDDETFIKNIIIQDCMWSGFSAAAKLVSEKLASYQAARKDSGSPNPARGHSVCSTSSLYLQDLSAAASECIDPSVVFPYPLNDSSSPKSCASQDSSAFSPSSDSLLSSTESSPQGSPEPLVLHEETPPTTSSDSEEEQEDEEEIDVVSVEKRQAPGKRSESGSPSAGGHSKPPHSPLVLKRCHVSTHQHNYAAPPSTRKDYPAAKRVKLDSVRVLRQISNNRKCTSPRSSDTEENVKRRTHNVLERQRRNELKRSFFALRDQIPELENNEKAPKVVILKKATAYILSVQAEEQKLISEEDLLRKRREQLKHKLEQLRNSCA
In short: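 HepG2 cells transiently transfected with multiple cis-promoter-driven reporter transcription units, so endogenous TF activity is read. After 24 h compound exposure, reporter mRNA was quantified by RT-PCR, 6-FAM labelling, HpaI digestion and capillary electrophoresis; bidirectional fit versus DMSO.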

[12] = biological target: Glucocorticoid receptor (Homo sapiens) (UniProt P04150); assay: ATG_GR_TRANS: Attagene TRANS-FACTORIAL HepG2 Assay for human Glucocorticoid Receptor (GR) (AID 2282978); settings: HepG2 Attagene TRANS GR reporter, mRNA transcription;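 further: activators score as hits since higher reporter transcript over DMSO is fitted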
In short: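 HepG2 cells transiently transfected with GAL4-UAS reporter units and exogenous GR-Gal4 chimera, dosed 24 h. Reporter mRNA by RT-PCR, FAM labeling, HpaI digest and capillary electrophoresis; gain-of-signal fit versus DMSO.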

[13] = biological target: Oxysterols receptor LXR-alpha (Homo sapiens) (UniProt Q13133); assay: ATG_LXRa_TRANS: Attagene TRANS-FACTORIAL HepG2 Assay for human Liver X Receptor alpha (LXRa) (AID 2282980); settings: HepG2 Attagene TRANS reporter, LXRa transactivation
Oxysterols receptor LXR-alpha (Homo sapiens), sequence (Q13133 whole entry, looked up, the tested form may be a part): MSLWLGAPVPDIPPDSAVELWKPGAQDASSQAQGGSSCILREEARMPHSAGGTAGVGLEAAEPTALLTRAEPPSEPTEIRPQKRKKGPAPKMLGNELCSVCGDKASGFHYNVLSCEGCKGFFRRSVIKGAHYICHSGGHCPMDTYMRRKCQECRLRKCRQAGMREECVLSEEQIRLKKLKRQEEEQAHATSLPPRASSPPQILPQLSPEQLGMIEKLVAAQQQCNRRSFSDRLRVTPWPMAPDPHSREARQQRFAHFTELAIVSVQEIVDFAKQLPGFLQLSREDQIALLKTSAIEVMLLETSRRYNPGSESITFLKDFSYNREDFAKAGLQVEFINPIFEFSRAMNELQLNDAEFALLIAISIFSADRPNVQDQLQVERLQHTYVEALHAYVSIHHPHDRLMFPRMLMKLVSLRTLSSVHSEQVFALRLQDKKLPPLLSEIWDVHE
In short: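 HepG2 cells transiently transfected with GAL4-UAS reporter units for chimeric NR-Gal4 proteins, exposed to chemicals for 24 h. Reporter mRNA quantified by RT-PCR and capillary electrophoresis; gain of signal fitted relative to DMSO.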

[14] = biological target: Hepatocyte nuclear factor 4-alpha (Homo sapiens) (UniProt P41235); assay: ATG_HNF4a_TRANS: Attagene TRANS-FACTORIAL HepG2 Assay for human Hepatocyte Nuclear Factor 4 alpha (HNF4a) (AID 2282982); settings: HepG2 HNF4a transactivation reporter, mRNA readout
In short: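 HepG2 cells transiently transfected with multiplexed GAL4-UAS reporter units responsive to chimeric NR-GAL4 proteins; compound exposure 24 h. Reporter mRNA quantified by RT-PCR, 6-FAM labelling, HpaI digestion and capillary electrophoresis; gain of signal versus DMSO baseline.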

[15] = ATG_M_06_TRANS: Attagene TRANS-FACTORIAL HepG2 Assay for M06 Transcription Factor (Internal Marker) (AID 2282983); settings: HepG2 Attagene TRANS M06 internal marker reporter;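 further: reporter transcript level by RT-PCR then capillary electrophoresis fluorescence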
In short: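 HepG2 cells transiently transfected with GAL4-UAS multiple reporter units, dosed 24 h. Reporter RNA reverse-transcribed, PCR-amplified, 6-FAM-labeled, HpaI-digested and quantified by capillary electrophoresis; this internal-marker signal fitted upward relative to DMSO.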

[16] = biological target: Nuclear receptor subfamily 4 group A member 2 (Homo sapiens) (UniProt P43354); assay: ATG_NURR1_TRANS: Attagene TRANS-FACTORIAL HepG2 Assay for human Nuclear Receptor Related Protein 1 (NURR1) (AID 2282985); settings: HepG2 Attagene TRANS reporter, mRNA readout
In short: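 HepG2 cells transiently transfected with GAL4-UAS reporter units and chimeric NR-Gal4 constructs; chemical exposure 24 h. Reporter mRNA quantified by RT-PCR, fluorescent labelling and capillary electrophoresis; gain of signal fitted relative to DMSO baseline.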

[17] = ATG_GAL4_TRANS: Attagene TRANS-FACTORIAL HepG2 Assay for GAL4 (Internal Marker) (AID 2282976); settings: HepG2 Attagene TRANS GAL4 internal marker reporter
In short: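 Background-control readout: GAL4-UAS reporter transcript in transiently transfected HepG2 cells after 24 h compound exposure. Measured by RT-PCR, 6-FAM primer extension, HpaI digest and capillary electrophoresis; gain-of-signal fit versus DMSO.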

[18] = biological target: Nuclear receptor subfamily 1 group I member 3 (Homo sapiens) (UniProt Q14994); assay: ATG_CAR_TRANS: Attagene TRANS-FACTORIAL HepG2 Assay for human Constitutive Androstane Receptor (CAR) (AID 2282969); settings: HepG2 Attagene TRANS-FACTORIAL CAR reporter;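 further: activators raise reporter mRNA above DMSO so AC50 marks induction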
Nuclear receptor subfamily 1 group I member 3 (Homo sapiens), sequence (Q14994 whole entry, looked up, the tested form may be a part): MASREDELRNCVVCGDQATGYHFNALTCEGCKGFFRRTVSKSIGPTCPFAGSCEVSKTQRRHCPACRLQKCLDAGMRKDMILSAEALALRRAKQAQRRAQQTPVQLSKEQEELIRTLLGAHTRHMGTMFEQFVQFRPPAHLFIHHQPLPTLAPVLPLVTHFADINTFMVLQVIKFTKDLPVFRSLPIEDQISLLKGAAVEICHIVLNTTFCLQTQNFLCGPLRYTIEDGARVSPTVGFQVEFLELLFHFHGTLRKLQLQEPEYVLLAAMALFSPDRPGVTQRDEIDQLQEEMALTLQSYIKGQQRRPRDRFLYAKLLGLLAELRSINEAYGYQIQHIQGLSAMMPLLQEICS
In short: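 HepG2 cells transiently transfected with multiplexed GAL4-UAS reporter units expressing chimeric NR-Gal4 proteins; compound exposure 24 h. Reporter mRNA measured by RT-PCR, 6-FAM labelling, HpaI digestion and capillary electrophoresis; gain-of-signal fitted against DMSO baseline.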

[19] = biological target: Estrogen-related receptor gamma (Homo sapiens) (UniProt P62508); assay: ATG_ERRg_TRANS: Attagene TRANS-FACTORIAL HepG2 Assay for human Estrogen-Related Receptor gamma (ERRg) (AID 2282977); settings: HepG2 Attagene TRANS reporter, ERRg transactivation;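 further: hits increase reporter signal over DMSO so potencies reflect activators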
In short: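 HepG2 cells transiently transfected with multiplexed GAL4-UAS reporter units and chimeric NR-Gal4 constructs were exposed to test chemicals for 24 h. Reporter mRNA was measured by RT-PCR, 6-FAM primer extension, HpaI digestion and capillary electrophoresis; gain-of-signal versus DMSO.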

In the case of `FC(F)(F)C(F)(F)C(F)(F)C(F)(F)I`, the outcome [1] is reported as “inactive”, the outcome [2] is reported as “inactive” and the outcome [3] is reported as “inactive”. For the same compound, the outcome [4] was “inactive”, the outcome [5] was “inactive” and the outcome [6] was “inactive”. For the same compound, the outcome [7] was “inactive”, the outcome [8] was “inactive” and the outcome [9] was “inactive”. The outcome [10] was “inactive” and the outcome [11] was “inactive”.
For `O=C(O)CCC(F)(F)C(F)(F)C(F)(F)C(F)(F)C(F)(F)F`, the AC50 [1] was 118 µM (active), the outcome [1] was “inactive” and the outcome [2] was “inactive”. For the same compound, the outcome [12] was “inactive”, the outcome [5] was “inactive” and the outcome [13] was “inactive”. For the same compound, the outcome [6] was “inactive”, the outcome [14] was “inactive” and the outcome [15] was “inactive”. The outcome [7] was “inactive”, the outcome [16] was “inactive” and the outcome [8] was “inactive”. The outcome [9] was “inactive”, the outcome [10] was “inactive” and the outcome [11] was “inactive”.
For `c1cc[nH]c1`, the outcome [1] was “inactive”, the outcome [2] was “inactive” and the outcome [3] was “inactive”. The outcome [17] was “inactive”, the outcome [12] was “inactive” and the outcome [8] was “inactive”. The outcome [9] was “inactive” and the outcome [11] was “inactive”.
In the case of `CC[N+](CC)(CC)Cc1ccccc1`, the outcome [18] is reported as “inactive”, the outcome [2] is reported as “inactive” and the outcome [17] is reported as “inactive”. For the same compound, the outcome [19] was “inactive”, the outcome [12] was “inactive” and the outcome [5] was “inactive”. The outcome [13] was “inactive”, the outcome [15] was “inactive” and the outcome [7] was “inactive”. The outcome [9] was “inactive”, the outcome [10] was “inactive” and the outcome [11] was “inactive”.
In the case of `CCc1cccc(CC)c1NC(=O)C(=O)O`, the outcome [18] is reported as “inactive”, the outcome [3] is reported as “inactive” and the outcome [4] is reported as “inactive”. The outcome [17] was “inactive”, the outcome [19] was “inactive” and the outcome [12] was “inactive”. For the same compound, the outcome [5] was “inactive”, the outcome [13] was “inactive” and the outcome [6] was “inactive”. The outcome [15] was “inactive”, the outcome [7] was “inactive” and the outcome [8] was “inactive”. For the same compound, the outcome [9] was “inactive” and the outcome [11] was “inactive”.
